# Screening results deposited in PubChem by National Center for Advancing Translational Sciences (NCATS).
# Most compounds without a hit are left out; they make up all but 10% or so of the library.
# Lamin A splicing – modulators of lamin A splicing; HeLa LMNA splicing GFP/RFP minigene ratio, 48 h; hit rate 0.01% among 200,000; Potency, µM (doses to about 46.1 µM), without a hit: at the highest dose ratio change, negative = inhibition, hits mostly inhibitors; AID 1487; active = well fitted inhibition curve with a large enough effect in the signal ratio, with a control signal flat, not every such curve was filed as active; inconclusive = small, poorly fitted or top-dose-only effect, or effect the other way, or a change in a side signal; the % refers to the signal ratio; note: potency is the fitted concentration of half-maximal effect
#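 S3 HeLa stable clones carrying a lamin A-EGFP splicing minigene plus DsRed2 were seeded at 600 cells/well in Opti-MEM with 2% FBS, pin-dosed and incubated 48 h at 37°C. Acumen cytometry (488 nm) gave the GFP/RFP total-intensity ratio.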
# HPGD inh – HPGD (human) dehydrogenase inhibition. P15428. purified HPGD, NADH fluorescence kinetic, PGE2 substrate. Potency, µM, without a hit: at the highest dose activity change, negative = inhibition, actives largely listed as inhibitors. hit rate 4.3% among 150,000; note: potency is the fitted concentration of half-maximal effect
# Target sequence (P15428 whole entry, looked up): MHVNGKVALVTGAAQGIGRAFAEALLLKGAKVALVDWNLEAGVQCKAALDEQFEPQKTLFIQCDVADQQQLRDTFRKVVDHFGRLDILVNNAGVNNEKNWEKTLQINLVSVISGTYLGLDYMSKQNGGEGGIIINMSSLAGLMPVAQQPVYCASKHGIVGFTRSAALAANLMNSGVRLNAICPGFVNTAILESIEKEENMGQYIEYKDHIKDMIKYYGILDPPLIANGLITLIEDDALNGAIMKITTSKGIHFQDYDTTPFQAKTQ
#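 20 nM HPGD preincubated 15 min at room temperature with compound in 50 mM Tris-HCl pH 8, 0.01% Tween 20. Started with 1 mM NAD+ and 30 uM prostaglandin E2; NADH fluorescence (360/450 nm) read 5 times over 30-s intervals, last minus first.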
# ALOX12 inhib – inhibitors of human 12-lipoxygenase (ALOX12); P18054; purified 12-hLO, xylenol orange hydroperoxide absorbance; Potency, µM (top dose mostly 57.1 µM), for the others: top-dose activity change, negative = inhibition, usual class: inhibitors; hit rate 0.12% among 150,000; active = well fitted inhibition curve with a large enough effect; inconclusive = small, poorly fitted or top-dose-only effect; note: potency is the fitted concentration of half-maximal effect; nearly all actives have a fitted effect of over 55% in size
#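 Purified human 12hLO (150 nM final) was preincubated with compounds for 15 min at room temperature in 25 mM Hepes pH 7.0, 0.01% Triton X-100, then reacted with 40 uM arachidonic acid for 30 min. Hydroperoxide was detected with ferrous iron/xylenol orange.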
# PNC assembly inh – perinucleolar compartment assembly inhibition; AID 2417; activity change (PNC), negative = inhibition, % at 10 µM; PC3M PTB-GFP, PNC prevalence imaging, 16 h; active compounds read low; hit rate 3.1% among 140,000;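 active = readout at or below -70, meaning at least 70% loss of cells showing the perinucleolar compartment, a nuclear body marking cancer cells; inconclusive = readout between -30 and a set limit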;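 note: plate controls were DMSO wells for no effect and camptothecin positive control wells for full effect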
#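 Read-out is percentage of cells bearing a perinucleolar compartment, from automated 20x imaging of fixed, Hoechst-stained PC3M PTB-GFP cells. Cells were seeded 4 h, then exposed 16 h to compound (23 nl of library stock) in duplicate plates.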
# ALDH1A1 inh – inhibitors of human aldehyde dehydrogenase 1A1 | P00352 | Purified ALDH1A1, NADH fluorescence, propionaldehyde substrate | Potency, µM (top dose mostly 75.3 µM), inactives show top-dose activity, negative = inhibition, usual class: inhibitors | hit rate 7.3% among 220,000 | AID 1030;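 note: potency is the fitted concentration of half-maximal effect; plate controls were no enzyme wells and a reference inhibitor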
# * hit, by the source's call; ? = inconclusive; / = no result given; [ ] = remark or other dose. Unless noted, calls come from the whole dose curve; as a rule, active = well fitted inhibition curve with a large enough effect (not every such curve was filed as active); inconclusive = small, poorly fitted or top-dose-only effect, or another doubt; inactive = no such curve, though single readings can be large or run the other way. Unless noted, % is set by controls: 0 for no effect and ±100 for the full control effect.
SMILES,Lamin A splicing,HPGD inh,ALOX12 inhib,PNC assembly inh,ALDH1A1 inh
O=C(NCCO)c1ccc(-n2c(=O)c(=O)[nH]c3ccccc32)cc1,/,-6%,0%,/,-2%
CNC(=O)CSc1nnc(-c2cc(C)cc(C)c2)o1,-5%,-10%,-5%,-103*,4%
COc1ccccc1NC(=O)N(Cc1ccco1)Cc1cc2c(C)ccc(C)c2[nH]c1=O,-18%,-13%,-7%,28,18µM*
Cc1ccc(NC(=O)CSc2nccn2C2CCCC2)cc1,0%[46 µM],/,/,/,/
COC(=O)C1(C)C=CC2(CCCCC2)N1C(=O)c1ccccc1 (centres undefined),/,-9%,2%,/,4%
CCOC(=O)c1c(/N=C/C2=C(O)CCCC2=O)sc(C)c1C,-1%,-7%,-9%,-17,-7%
O=S(=O)(c1ccc(Br)cc1)N1CCn2c(nc3ccccc32)C1,2%,-4%,5%,13,3%
Cc1ccccc1C(=O)Nc1cccc(C(=O)N/N=C/c2cc(Cl)cc([N+](=O)[O-])c2O)c1,/,/,/,/,1.3µM*
O=C(c1cnc2c(c1)COc1ccc(Cl)cc1-2)c1ccccc1O,3%,-17%,3%,?,14%
CCCN1C=CC(=C2C(=O)c3ccccc3C2=O)C=C1,-1%,-16%,-6%,-9,14µM*
CCN(CC)c1ccc2cc(-c3nc4ccccc4[nH]3)c(=O)oc2c1,?,-11%,2%,-104*,8%
COc1cccc2cc(/C(C)=N/Nc3nc(-c4cc(C)ccc4C)cs3)c(=O)oc12,-3%,32µM*,1%,8,?
CCOC(=O)Cc1csc(NC(=O)c2ccc(S(=O)(=O)N3CCCC3)cc2)n1,?,-13%,6%,26,11µM*
c1ccc(Cn2nnc3c(N4CCCC4)ncnc32)cc1,1%,-11%,-1%,-22,?
CCN(N=Nc1cccc([N+](=O)[O-])c1)c1cccc([N+](=O)[O-])c1,10%,-17%,9%,13,?
CCOc1ccc(CNC(=O)C2=Cc3cc(Br)ccc3OC2)cc1OC,-2%[46 µM],/,/,/,/
C/C(=N\NC(=O)c1ccccc1-n1cccc1)C1CC1,-16%,-15%,22%,39,4µM*
CC1OC(Nc2cccc3ccccc23)C(O)C(O)C1O (centres undefined),5%,?,-2%,-12,?
CSc1ccc2c(c1)N(CCC1CCCCN1C)c1ccccc1S2 (centres undefined),?,-3%,-1%,-115*,1%
O=C(NCc1ccccn1)c1cccs1,6%,-17%,1%,?,6%
C/C(=N\NC(=O)CNc1cccc(C(F)(F)F)c1)c1ccc(Br)cc1,?,-14%,2%,-13,?
O=C(C1CCCN(Cc2ccccc2)C1)N1CCCCC1 (centres undefined),2%,28µM*,-2%,54,20µM*
CC1CCN(S(=O)(=O)c2ccc(N/N=C(/C#N)C(N)=O)cc2)CC1,5%,-8%,-26%,-2,2%
Cc1nc2c(nnn2Cc2ccccc2)c(=O)[nH]1,-3%[9.22 µM],/,/,/,-1%
COc1ccc(C2c3c(oc4ccc(C)cc4c3=O)C(=O)N2CCCN2CCOCC2)cc1OC (centres undefined),10%[46 µM],/,/,/,/
SMILES,Lamin A splicing,HPGD inh,ALOX12 inhib,PNC assembly inh,ALDH1A1 inh
C=C(C)C(O)/C=C/C=C/c1ccccc1 (centres undefined),/,/,/,/,-13%[13.5 µM]
Cc1ccc2c(c1)CCCN2C(=O)c1cc2ccccc2oc1=O,5%,-14%,2%,-28,14µM*
Cc1ccc(NC(=O)c2ccc(Cl)c(N3C(=O)C=CC3=O)c2)cc1,?,3.5µM*,?,27,3.2µM*
COc1ccc(C(=O)[C@H]2[C@H]3C(=O)N(c4ccccc4)C(=O)[C@H]3C3C=CC=NN32)cc1 (some centres undefined),-7%[46 µM],/,/,/,/
Cc1ccc(C(=O)NC(=S)Nc2cccc(-c3nc4ccccc4s3)c2)cc1,-3%,-8%,0%,-112*,11µM*
Cc1cccn2c(CN(C)CCC3CCCCO3)c(C(=O)N3CCCCC3)nc12 (centres undefined),/,/,/,/,3.2µM*
CCN1CC2=C(OC(N)=C(C#N)C2c2cccs2)/C(=C/c2cccs2)C1 (centres undefined),10%,-14%,-17%,-26,18µM*
COc1cc2ncc3c(-c4ccccc4)nn(CC(=O)NC4CCCCC4)c3c2cc1OC,-13%[46 µM],/,/,/,/
Cc1nn2c3c(cnc2c1-c1ccccc1)C(=O)CC(c1ccccc1)C3 (centres undefined),13%,-16%,-1%,61,?
N#Cc1ccccc1Cn1c(=O)n(Cc2ccc(C(=O)NCc3ccco3)cc2)c(=O)c2sccc21,13%,-7%,-1%,97,25µM*
C/C(Cl)=C/CSc1nc2c(c(=O)[nH]c(=O)n2C)n1C(C)C,9%,-12%,-5%,24,?
CSc1ccccc1NC(=O)CSc1nnnn1-c1ccccc1SC,-9%,-13%,-6%,?,11µM*
COc1ccc2[nH]c(=O)c(CN(Cc3cccs3)C(=S)Nc3cccc(C)c3)cc2c1,-12%,?,4%,-100*,?
CC(C)CN1CCN(Cc2cccn2-c2cccnc2)CC1CCO (centres undefined),/,/,/,/,3.5µM*
C/C(CC(=O)Nc1ccccc1-c1ccccc1)=N\NC(=O)COc1ccc(C)cc1Br,7%,-3%,-5%,2,?
O=C(/C=C/c1ccco1)N1CCC(Cc2ccccc2)CC1,?,/,/,/,20µM*
Cc1ccc(-c2cc(C(=O)NCc3cnn(C)c3C)c3cc(Br)ccc3n2)cc1,3%,-3%,-11%,3,1%
CC(=O)NCc1nc2cccnc2n1Cc1ccccc1,9%[46 µM],/,/,/,/
COc1ccc(OC)c(-c2ccc(C(=O)O)o2)c1,/,?,-1%[0.00818 µM],/,?
O=C(O)c1ccc(C(=O)O)c(C(=O)Nc2ccc3c(c2)Cc2ccccc2-3)c1,/,3.2µM*,-6%[11.4 µM],/,?
Cc1cc2cc(CN(Cc3ccc4c(c3)OCO4)Cc3nnnn3C3CCCC3)c(=O)[nH]c2cc1C,2%,-26%,-6%,39,22µM*
CC(=O)N1CCc2ccc(C(=O)CN3CCN(c4cccc(C)c4C)CC3)cc21,12%,-24%,-2%,-4,8.9µM*
c1ccc(N/N=C(\Cc2nc3ccccc3[nH]2)c2ccccc2)cc1,-6%,?,-6%,8,28µM*
Cc1nn(Cc2ccccc2)c(C)c1NC(=O)CSc1nc(C2CC2)nc2c1cnn2-c1ccccc1,0%,-24%,3%,-88*,4%
CCc1c(C)nc2ncnn2c1Nc1ccc(C(C)=O)cc1,-5%,-20%,1%,-111*,2%
Cc1ccccc1OCCNC(=O)CSc1ccc(C(F)(F)F)cc1[N+](=O)[O-],-7%,25µM*,0%,-9,13µM*
Cc1ccc(NC(=O)C2CCN(S(=O)(=O)c3ccc4c(c3)CCCC(=O)N4)CC2)c(Cl)c1,2%[46 µM],/,/,/,/
N#CC(C#N)=C1C=CC=CN1/C(=C\c1ccco1)C(=O)c1ccc(Br)cc1,?,16µM*,-24%,1,?
COC(=O)c1ccc(C(NC(=O)OCc2ccccc2)/C(=C/[C@@H](C)C(=O)NCc2ccccc2)c2cccnc2)cc1 (some centres undefined),/,-16%,1%,/,-2%
COCCNC(=O)CCSCc1ccccc1F,-2%,25µM*,0%,23,-1%
